Hits are enriched below; roughly 32% of the tested compounds scored in any of these assays.
PostGolgi ctrl = growth inhibition of yeast control strain, primary screen, counter-screen for post-Golgi transport modulator project. efflux-deficient yeast background strain, growth absorbance A615, 16 h. inhibition, % at 10 µM. 98,000 compounds, 5% hits
CYP2C9 activ = human CYP2C9 activators, primary screen, biochemical, luminescence | AID 1024, 2008 | activation factor at 5 µM | 96,000 compounds, 1.4% hits | recombinant CYP2C9, luciferin-H conversion; active compounds read high; factor 1 = untreated enzyme, 0 = blocked | Cytochrome P450 2C9 (Homo sapiens), P11712;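 active means activation factor of 2 or more for CYP2C9 at a 5 µM dose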
Target sequence (P11712 whole entry, looked up): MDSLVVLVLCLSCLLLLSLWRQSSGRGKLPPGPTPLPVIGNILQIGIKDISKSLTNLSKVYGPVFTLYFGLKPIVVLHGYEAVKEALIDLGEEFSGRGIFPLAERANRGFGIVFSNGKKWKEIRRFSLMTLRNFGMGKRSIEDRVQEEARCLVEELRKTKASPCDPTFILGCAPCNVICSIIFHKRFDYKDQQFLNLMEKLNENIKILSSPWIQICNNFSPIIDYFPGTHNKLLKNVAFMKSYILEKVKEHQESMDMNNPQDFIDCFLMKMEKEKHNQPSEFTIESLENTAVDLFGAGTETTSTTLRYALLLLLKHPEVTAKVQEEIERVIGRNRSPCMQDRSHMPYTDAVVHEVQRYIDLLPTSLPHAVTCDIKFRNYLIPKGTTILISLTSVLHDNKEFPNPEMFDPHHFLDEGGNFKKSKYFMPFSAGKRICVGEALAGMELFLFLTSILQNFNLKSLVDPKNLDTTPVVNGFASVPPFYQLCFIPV
CYP2C19 inh = blockers of cytochrome P450 2C19 activity – biochemical, luminescence, ADME assay, primary screen. P33261. CYP2C19 Supersomes, luciferin-H EGE luminescence, 30 min. inhibition, % at 5 µM. 96,000 compounds, 21% hits. AID 778, 2007;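 active means CYP2C19 inhibition above a set limit at 5 µM in the primary screen, cut at about 50% in these data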
CYP2C9 inhib = blockers of cytochrome P450 2C9 activity – biochemical, luminescence, ADME assay, primary screen. P11712. inhibition, % at 5 µM. 96,000 compounds, 20% hits. AID 777, 2007. CYP2C9 Supersomes, luciferin-H conversion;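 active means blocking of liver enzyme CYP2C9 beyond about 50% at 5 µM, limit read from the data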
PostGolgi yeast = phenotypic screen on post-Golgi transport, primary screen; post-Golgi transport phenotypic cell assay; inhibition, % at 10 µM; 98,000 compounds, 0.9% hits; AID 739, 2007;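 further: yeast cells grown in 1536-well plates; yeast grown about 18 h at 30C before absorbance read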
CYP2C19 act = human CYP2C19 activators, primary screen, biochemical, luminescence; 96,000 tested, under 10 active; recombinant CYP2C19, luciferin-H EGE luminescence; active compounds read high; 0 = fully inhibited enzyme, 1 = untreated enzyme; activation factor at 5 µM; Cytochrome P450 2C19 (Homo sapiens), P33261;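 active means activation factor of at least 2 at 5 µM in the primary screen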
Large screens that a line does not name were inactive. Unless noted, no stated cut-off is given here; in the data, active means inhibition above about 30%; inactive means the rest.

COc1cccc2cc(C(=O)N3CCN(C(=O)c4ccco4)CC3)c(=O)oc12	none
COc1ccc(-c2nc(Cn3c(SCc4ccccc4F)nc4ccncc43)c(C)o2)cc1	CYP2C19 inh 96.7, CYP2C9 inhib 73.3
Cn1c(SCC(=O)Nc2ccc3c(c2)OCCO3)nnc1-c1ccco1	CYP2C19 inh 52, CYP2C9 inhib 63
C=CCn1cc(C(=O)NCc2ccco2)c(=O)c2cc(S(=O)(=O)N3CCCCCC3)ccc21	CYP2C9 inhib 89
C(=N\Nc1nc(-c2ccccc2)cs1)/c1cccnc1	CYP2C19 inh 93, CYP2C9 inhib 89
Cc1ccc(C(=O)N2CCN(C)CC2)cc1S(=O)(=O)N1CCCCC1	none
CSc1nsc(SC)c1NC(=O)OCCc1ccccn1	CYP2C19 inh 95
O=C(OCn1nnc2ccccc2c1=O)c1cccnc1Cl	CYP2C19 inh 58.9
NS(=O)(=O)c1ccc(CNC(=O)NC2(c3ccccc3)CC2)cc1	none
CC(=O)c1sc(NC(=O)c2ccco2)nc1-c1ccccc1	none
C(=N\n1cnnc1)/c1ccc2c(c1)OCCO2	none
Cc1cc(C(=O)N2CCN(c3cccc(Cl)c3)CC2)c(C)o1	CYP2C9 inhib 60
COc1cc(C2C3C(=O)N(Cc4ccccc4)C(=O)C3ON2c2ccccc2)cc(OC)c1OC (configuration not stated)	CYP2C19 inh 57
COc1ccc(CCNC(=O)Cn2c(=O)n(Cc3ccco3)c(=O)c3ccc(Cl)cc32)cc1OC	none
Cc1oc(-c2cccs2)nc1CS(=O)CC(=O)NCCCN1CC(C)CC(C)C1 (configuration not stated)	CYP2C9 inhib 69
COC(=O)c1nc2n(n1)C(c1ccccc1OC)C1=C(CCCC1=O)N2 (configuration not stated)	none
CN(C)C(=O)C1OC(C)(C)OC1C(=O)N(C)C (configuration not stated)	none
O=C(C1CCCN(Cc2ccc3c(c2)OCO3)C1)N1CCCC1 (configuration not stated)	none
CCn1c(Cc2c(C)[nH]c3ccccc23)n[nH]c1=S	CYP2C19 inh 90.8
COC(=O)C1=C(C(=O)c2ccc(C)cc2)C(c2ccc(O)c(OC)c2)n2nnnc2N1 (configuration not stated)	CYP2C9 inhib 69
Cc1ccc(Cn2c(CN3CC(C)OC(C)C3)nc3c2c(=O)[nH]c(=O)n3C)cc1 (configuration not stated)	none
CC(C)Cc1nnc(NC(=O)c2ccc([N+](=O)[O-])cc2)s1	none
COc1ccc(C2/C(=C(\O)c3ccc(OC)c(Cl)c3)C(=O)C(=O)N2CCN(C)C)cc1 (configuration not stated)	none
CCOC(=O)N1CCN(c2ccc(C(=O)CC)cc2F)CC1	none
COc1cccc(N2CCN(Cc3cccnc3)CC2)c1	CYP2C19 inh 67
Cc1ccccc1N=C1NC(=O)CC(c2ccccc2)S1 (configuration not stated)	CYP2C19 inh 62.8
CCOc1ccc2nc(NCCNC(=O)Nc3ccccc3)c(C#N)cc2c1	none
O=C1C(Cl)=C(Nc2ccccc2O)C(=O)N1c1ccccc1	none
COc1cccc(C2C=C(c3cccs3)Nc3ncnn32)c1OC (configuration not stated)	CYP2C9 inhib 56
CC1Cc2nc(SCC(=O)NCc3ccco3)n(Cc3ccccc3)c(=O)c2S1 (configuration not stated)	PostGolgi ctrl 43
CCC(Oc1ccccc1)C(=O)Nc1ccc(S(=O)(=O)NCC2CCCO2)cc1 (configuration not stated)	CYP2C9 inhib 90.8
NC(=O)C[C@@H]1N[C@]2(C(=O)Nc3ccccc32)[C@@H]2C(=O)N(c3cc(C(F)(F)F)ccc3Cl)C(=O)[C@H]12	none
O=C(Cn1ccc2ccccc2c1=O)NCCC(=O)N1CCN(c2cccc(Cl)c2)CC1	none
CCn1c(C(=O)N2CCC(C(=O)NCCCSC3CCCCC3)CC2)cc2sccc21	CYP2C19 inh 53
Cc1nc(C(=O)Nc2cccc(Cl)c2Cl)nn1-c1cc(OC(C)C)c(Cl)cc1Cl	CYP2C9 inhib 82
O=C(CCS(=O)(=O)c1cccc2nsnc12)NC1CCCCCC1	none
CCOC(=O)c1cccc(NS(=O)(=O)c2cnc[nH]2)c1	CYP2C9 inhib 73.7
O=S1(=O)c2cccc3cccc(c23)N1Cc1ccc(-c2nnco2)cc1	CYP2C19 inh 68, CYP2C9 inhib 53
N#CCCN(C(=O)CSc1nc(-c2ccccc2)cn1N)c1ccc(F)cc1	none
COc1ccc(C)cc1N(C(=O)CNC(=O)c1ccco1)C(C(=O)NC1CCCC1)c1cccnc1 (configuration not stated)	none
N#C/C(=C\c1cn(Cc2ccccc2C#N)c2ccccc12)C(=O)NCc1cccs1	CYP2C9 inhib 60
Oc1ccc(C(c2nnnn2C2CCCC2)N2CCc3ccccc3C2)cc1 (configuration not stated)	CYP2C19 inh 94, CYP2C9 inhib 81
O=c1[nH]n(-c2ccc(Cl)cc2)c(=O)c(Cl)c1Cl	none
CCOC(=O)C(C)Sc1nc(-c2cccs2)ccc1C#N (configuration not stated)	CYP2C19 inh 91.1, CYP2C9 inhib 95.6
COC(=O)c1cc(OC)c(OC)cc1NC(=O)CC1CCCCC1	PostGolgi ctrl 42, CYP2C9 inhib 51
Cc1cc(NC(=O)c2cc3nc4c(c(C(F)(F)F)n3n2)CCc2ccccc2-4)no1	none (no result: PostGolgi ctrl, PostGolgi yeast)
Cc1cc(C)cc(NC2=CC(=O)CC(c3ccco3)C2)c1 (configuration not stated)	none
CC(SCc1ccccc1)C(=O)Nc1ccc2c(c1)OCO2 (configuration not stated)	CYP2C19 inh 98.1, CYP2C9 inhib 73.0
O=C1/C(=C/c2ccccc2)CSc2sccc21	CYP2C19 inh 55
O=C(C1CCCCC1)N1CCN(c2ccccc2F)CC1	none
Cc1[nH]nc2c1C(c1cccc(O)c1)C1=C(CC(C)(C)CC1=O)N2 (configuration not stated)	none
CC1(C)Cc2c(c(N3CCOCC3)nc3sc(C(=O)N4CCCCC4)c(N)c23)CO1	none
OC(COCc1ccc(Cl)cc1)CN1CCN(CC(O)COCc2ccc(Cl)cc2)CC1 (configuration not stated)	none
COc1ccc(-c2noc(CSc3nc4ccccc4c(=O)n3-c3ccc(C)cc3)n2)cc1	CYP2C19 inh 62.8, CYP2C9 inhib 65.5
CC(=O)C1=C(O)C(=O)N(CC#N)C1c1cccs1 (configuration not stated)	none
Clc1ccccc1-c1nnc2sc(-c3ccco3)nn12	CYP2C19 inh 69
CCN(CCNC(=O)CN(C)S(=O)(=O)c1cccc2nsnc12)c1ccccc1	CYP2C19 inh 89, CYP2C9 inhib 59
CCc1c(C)nc(N)n2c(SCC(=O)Nc3ccccc3)nnc12	none
O=C(Cc1cccs1)Nc1ccc(Cl)cc1	CYP2C19 inh 94, CYP2C9 inhib 64
COc1ccc(NS(=O)(=O)c2cccc(C(=O)OCC(=O)Nc3cc(C)on3)c2)cc1	PostGolgi ctrl 42, CYP2C9 inhib 71
CC(C)CCC(CCN1CCOCC1)c1ccc2c(c1)OCO2 (configuration not stated)	CYP2C19 inh 95, CYP2C9 inhib 51
CCOc1ccc(NC(=O)CN2CCN(S(=O)(=O)c3ccc(Cl)cc3)CC2)cc1	CYP2C19 inh 80.1
O=c1oc(-c2ccc(F)cc2)nc2ccsc12	none
O=C(COc1ccccc1)Nc1ccc(S(=O)(=O)N2CCCC2)cc1	none
O=C(NC1CCCCCC1)c1cccs1	none
O=C1CCCCC1C(Nc1ccc(Cl)cc1)c1ccccc1 (configuration not stated)	CYP2C19 inh 82, CYP2C9 inhib 89
NC(=O)CSc1nnc(Cn2c(=O)sc3ccccc32)n1CCc1ccccc1	none (no result: CYP2C9 activ, CYP2C19 inh, CYP2C9 inhib, CYP2C19 act)

Bioassay records deposited in PubChem BioAssay by several laboratories.
